Results from PubChem BioAssay.
Activity calls are given as the source filed them.

Experiments:
[1] = test system: Plasmodium falciparum Sir2 (PF13_0152, Sir2A); experiment: Plasmodium falciparum Sir2A binding compounds – biochemical, small-molecule microarray, 635 nm fluorescence, primary screen (AID 1098); conditions: fluorescence 635 nm, higher = more signal;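 note: score merges spot fluorescence intensity with its signal-to-noise ratio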
[2] = probe aDKK1 binding to arrayed compounds – biochemical, biotinylated probe, 635/667 nm fluorescence, primary screen (AID 1099); conditions: small-molecule microarray, higher = more signal;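 note: score merges 667nm spot fluorescence with signal to noise across triplicate slides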
[3] = probe aCHRDL2 binding to arrayed compounds – biochemical, biotinylated probe, 635/667 nm fluorescence, primary screen (AID 1100); conditions: small-molecule microarray, higher = more signal
[4] = change in splice reporter luminescence, either direction, cell-based, HEK293, spliceosome inhibition project, primary screen (AID 1101); conditions: HEK293 splicing luciferase reporter, 24 h, higher = more signal, called active from +8 up or from −8 down;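 note: HEK293 cells carrying a splicing-competent luciferase reporter gene; test concentration not given here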
[5] = molecular target: Fibroblast growth factor 10 (Homo sapiens) (UniProt O15520); experiment: compounds binding fibroblast growth factor 10 – biochemical, small-molecule microarray, 635 nm fluorescence, primary screen (AID 1102); conditions: FGF10 binding, fluorescence 635 nm, higher = more signal
Sequence of Fibroblast growth factor 10 (Homo sapiens) (O15520 whole entry, looked up): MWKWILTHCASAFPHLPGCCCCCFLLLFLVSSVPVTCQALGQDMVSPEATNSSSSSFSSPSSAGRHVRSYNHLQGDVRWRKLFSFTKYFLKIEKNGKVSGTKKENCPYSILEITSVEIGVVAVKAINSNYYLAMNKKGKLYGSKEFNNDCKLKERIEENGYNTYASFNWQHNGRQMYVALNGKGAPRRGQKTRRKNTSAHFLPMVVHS

[6] = test system: glycogen synthase kinase-3 (GSK3A per assay name; protocol says GSK3B); experiment: compounds binding glycogen synthase kinase-3 – biochemical, small-molecule microarray, 635 nm fluorescence, GSK3A, primary screen (AID 1103); conditions: fluorescence 635 nm, higher = more signal; note: the record names both GSK3A and GSK3B
[7] = molecular target: Epidermal growth factor receptor (Homo sapiens) (UniProt P00533); experiment: compounds binding epidermal growth factor receptor – biochemical, small-molecule microarray, 635 nm fluorescence, primary screen (AID 1104); conditions: EGFR binding, higher = more signal;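 note: score merges 667 nm emission intensity with spot signal to noise over triplicate slides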
Sequence of Epidermal growth factor receptor (Homo sapiens) (P00533 whole entry, looked up): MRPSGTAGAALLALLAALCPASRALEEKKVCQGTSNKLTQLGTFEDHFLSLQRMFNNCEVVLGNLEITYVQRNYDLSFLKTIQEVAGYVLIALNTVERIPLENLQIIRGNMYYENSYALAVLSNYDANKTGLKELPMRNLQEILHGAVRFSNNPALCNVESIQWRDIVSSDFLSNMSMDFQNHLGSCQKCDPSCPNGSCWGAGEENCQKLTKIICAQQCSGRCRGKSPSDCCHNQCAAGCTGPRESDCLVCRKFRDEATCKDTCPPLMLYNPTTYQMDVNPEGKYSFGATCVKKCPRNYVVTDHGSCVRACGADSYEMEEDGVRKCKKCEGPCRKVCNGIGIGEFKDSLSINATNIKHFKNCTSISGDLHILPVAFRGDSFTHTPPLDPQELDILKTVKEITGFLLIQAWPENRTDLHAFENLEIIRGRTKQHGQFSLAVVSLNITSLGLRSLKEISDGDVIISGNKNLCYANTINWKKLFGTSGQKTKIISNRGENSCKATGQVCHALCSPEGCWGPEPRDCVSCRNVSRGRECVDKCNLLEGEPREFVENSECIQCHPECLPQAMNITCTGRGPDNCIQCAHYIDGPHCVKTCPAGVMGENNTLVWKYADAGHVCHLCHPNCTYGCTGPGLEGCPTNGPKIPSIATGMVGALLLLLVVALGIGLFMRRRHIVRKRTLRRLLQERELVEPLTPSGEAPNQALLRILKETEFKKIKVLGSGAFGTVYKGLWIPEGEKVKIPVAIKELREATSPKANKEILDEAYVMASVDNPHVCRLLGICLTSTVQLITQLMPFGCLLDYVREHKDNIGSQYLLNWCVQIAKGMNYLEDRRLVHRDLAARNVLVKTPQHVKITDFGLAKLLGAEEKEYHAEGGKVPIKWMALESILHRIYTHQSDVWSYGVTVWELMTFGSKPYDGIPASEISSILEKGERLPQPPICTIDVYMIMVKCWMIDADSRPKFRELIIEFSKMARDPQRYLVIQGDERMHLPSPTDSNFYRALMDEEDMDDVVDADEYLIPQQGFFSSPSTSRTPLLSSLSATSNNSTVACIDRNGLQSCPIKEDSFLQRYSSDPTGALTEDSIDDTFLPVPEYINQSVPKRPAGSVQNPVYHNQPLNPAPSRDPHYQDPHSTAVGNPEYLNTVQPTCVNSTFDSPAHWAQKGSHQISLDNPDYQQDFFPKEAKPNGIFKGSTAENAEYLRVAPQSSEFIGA

[8] = molecular target: Follistatin-related protein 3 (Homo sapiens) (UniProt O95633); experiment: compounds binding follistatin-related protein 3 – biochemical, small-molecule microarray, 635 nm fluorescence, primary screen (AID 1105); conditions: FSTL3 binding, higher = more signal;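 note: score merges emission near 667 nm and signal to noise per printed spot across three slides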
Sequence of Follistatin-related protein 3 (Homo sapiens) (O95633 whole entry, looked up): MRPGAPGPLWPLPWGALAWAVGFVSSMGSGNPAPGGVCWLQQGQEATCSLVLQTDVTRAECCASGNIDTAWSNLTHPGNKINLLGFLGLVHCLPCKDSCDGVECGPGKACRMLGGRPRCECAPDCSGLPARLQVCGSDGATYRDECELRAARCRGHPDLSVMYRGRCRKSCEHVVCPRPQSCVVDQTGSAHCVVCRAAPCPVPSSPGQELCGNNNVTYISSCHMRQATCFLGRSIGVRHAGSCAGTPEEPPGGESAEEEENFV

[9] = molecular target: Dickkopf-related protein 1 (Homo sapiens) (UniProt O94907); experiment: small molecules binding DKK1 protein – biochemical, small-molecule microarray, 635 nm fluorescence scan, primary screen (AID 1106); conditions: higher = more signal;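 note: score merges emission near 667 nm with signal to noise over three replicate slides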
Sequence of Dickkopf-related protein 1 (Homo sapiens) (O94907 whole entry, looked up): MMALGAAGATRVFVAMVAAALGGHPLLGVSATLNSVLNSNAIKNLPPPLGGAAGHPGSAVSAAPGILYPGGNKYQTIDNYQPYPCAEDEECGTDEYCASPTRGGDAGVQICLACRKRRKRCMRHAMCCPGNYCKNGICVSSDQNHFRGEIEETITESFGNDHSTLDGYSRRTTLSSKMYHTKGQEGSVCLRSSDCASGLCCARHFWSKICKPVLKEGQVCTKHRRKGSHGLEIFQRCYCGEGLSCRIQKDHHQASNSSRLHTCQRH

[10] = test system: Inhibin beta A chain (activin A); experiment: small molecules binding activin A – biochemical, small-molecule microarray, 635 nm fluorescence scan, primary screen (AID 1107); conditions: INHBA, higher = more signal;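 note: mouse activin A protein probed at 4.33 µg/mL on printed slides; score merges bound-protein fluorescence near 667 nm with spot signal-to-noise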
[11] = test system: Human papillomavirus type 1a protein E7 (residues 44-93); experiment: small molecules binding HPV E7 44-93 – biochemical, small-molecule microarray, residues 44-93, 635 nm fluorescence, primary screen (AID 1108); conditions: fluorescence 635 nm, higher = more signal;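 note: E7 fragment applied at 1 µg/mL in TBST for 1 h at 4 C; score combines spot fluorescence with its signal to noise ratio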
[12] = hepatitis C replication reporter changes, two-sided – Huh7 cells, luciferase reporter, HCV replication inhibitor project, primary screen (AID 1109); conditions: Huh7 HCV replicon luciferase reporter, 48 h; higher = more signal;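 note: huh7 hepatoma cells harbouring a luciferase neomycin HCV replicon reporter; luciferase luminescence as measure of HCV replicon replication; test concentration not given here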
[13] = molecular target: Left-right determination factor 2 (Homo sapiens) (UniProt O00292); experiment: small molecules binding LEFTY2 protein – biochemical, small-molecule microarray, 635 nm fluorescence scan, primary screen (AID 1110); conditions: higher = more signal
Sequence of Left-right determination factor 2 (Homo sapiens) (O00292 whole entry, looked up): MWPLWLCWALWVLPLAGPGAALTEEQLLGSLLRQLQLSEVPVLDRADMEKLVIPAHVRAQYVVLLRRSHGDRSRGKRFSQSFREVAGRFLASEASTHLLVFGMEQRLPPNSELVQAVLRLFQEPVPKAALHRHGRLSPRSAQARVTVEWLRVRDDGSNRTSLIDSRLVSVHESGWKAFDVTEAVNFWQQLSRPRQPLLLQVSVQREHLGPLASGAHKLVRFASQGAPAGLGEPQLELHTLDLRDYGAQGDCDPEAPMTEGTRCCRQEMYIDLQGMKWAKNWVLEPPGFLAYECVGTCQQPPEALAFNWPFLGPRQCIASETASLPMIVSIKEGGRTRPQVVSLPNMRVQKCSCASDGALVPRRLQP

[14] = molecular target: Calmodulin-1 (Homo sapiens) (UniProt P0DP23); experiment: small molecules binding calmodulin-1 with EGTA – biochemical, small-molecule microarray, Cy5-labelled CALM1, profiling panel (AID 1111); conditions: Cy5-CALM1 binding fluorescence, higher = more signal;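 note: labelled calmodulin applied in Tris saline Tween buffer holding calcium plus EGTA and DTT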
[15] = molecular target: Calmodulin-1 (Homo sapiens) (UniProt P0DP23); experiment: small molecules binding Ca-loaded calmodulin-1 – biochemical, small-molecule microarray, Cy5-labelled CALM1, plus calcium, artefact control for SMM control-protein annotation, profiling panel (AID 1112); conditions: Cy5-CALM1 binding fluorescence, higher = more signal;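 note: score merges spot fluorescence with signal to noise from triplicate slides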
[16] = probe aWnt5a binding to arrayed compounds – biochemical, biotinylated probe, 635/667 nm fluorescence, primary screen (AID 1113); conditions: small-molecule microarray, higher = more signal;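 note: score merges 667 nm fluorescence intensity with signal-to-noise per printed feature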
[17] = probe aShh binding to arrayed compounds – biochemical, biotinylated probe, 635/667 nm fluorescence, primary screen (AID 1114); conditions: small-molecule microarray, higher = more signal;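 note: probe is biotin-labelled aShh protein from a stem cell growth factor screen; measures binding of labelled protein to compounds printed on the slide; score merges feature fluorescence at 667 nm with signal-to-noise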
[18] = probe aNog binding to arrayed compounds – biochemical, biotinylated probe, 635/667 nm fluorescence, primary screen (AID 1115); conditions: small-molecule microarray, higher = more signal;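 note: probe is biotinylated aNog protein used at 0.15 µg/mL for 1 h at 4 C; z-score combines 667 nm fluorescence of each spot with its signal to noise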
[19] = molecular target: Torsin-1A-interacting protein 1 (Homo sapiens) (UniProt Q5JTV8); experiment: compound microarray binding of lysate hLAP1 – cell lysate, small-molecule microarray, COS7 lysate, 635/667 nm fluorescence, primary screen (AID 1116); conditions: 635 nm fluorescence, higher = more signal
Sequence of Torsin-1A-interacting protein 1 (Homo sapiens) (Q5JTV8 whole entry, looked up): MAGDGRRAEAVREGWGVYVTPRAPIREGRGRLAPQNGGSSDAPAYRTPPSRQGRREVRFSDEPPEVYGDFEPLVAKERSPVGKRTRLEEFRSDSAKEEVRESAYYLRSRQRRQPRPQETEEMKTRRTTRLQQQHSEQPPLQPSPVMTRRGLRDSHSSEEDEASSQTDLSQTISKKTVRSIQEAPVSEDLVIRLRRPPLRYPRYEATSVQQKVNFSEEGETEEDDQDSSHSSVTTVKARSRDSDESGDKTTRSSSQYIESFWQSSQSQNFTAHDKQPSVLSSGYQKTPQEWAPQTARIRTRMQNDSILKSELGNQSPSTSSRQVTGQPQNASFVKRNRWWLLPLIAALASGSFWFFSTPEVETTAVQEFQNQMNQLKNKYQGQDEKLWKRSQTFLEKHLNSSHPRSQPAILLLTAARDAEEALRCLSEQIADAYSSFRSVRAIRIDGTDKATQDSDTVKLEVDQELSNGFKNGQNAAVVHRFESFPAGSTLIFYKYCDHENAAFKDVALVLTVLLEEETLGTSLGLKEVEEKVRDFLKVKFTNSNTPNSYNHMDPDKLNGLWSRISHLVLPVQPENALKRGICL

[20] = molecular target: Alpha-bungarotoxin (Bungarus multicinctus) (UniProt P60615); experiment: compounds binding labelled alpha-BTX control protein – biochemical, small-molecule microarray, Alexa647 label, 635/667 nm fluorescence, artefact control for SMM control protein annotation, profiling panel (AID 1117); conditions: alpha-BTX-A647 binding fluorescence, higher = more signal
Sequence of Alpha-bungarotoxin (Bungarus multicinctus) (P60615 whole entry, looked up): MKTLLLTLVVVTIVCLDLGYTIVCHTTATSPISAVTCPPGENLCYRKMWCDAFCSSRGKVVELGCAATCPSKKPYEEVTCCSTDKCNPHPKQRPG

Row | SMILES | composite z-score [1] | composite z-score [2] | composite z-score [3] | z-score [4] | composite z-score [5] | composite z-score [6] | composite z-score [7] | composite z-score [8] | composite z-score [9] | composite z-score [10] | composite z-score [11] | z-score [12] | composite z-score [13] | composite z-score [14] | composite z-score [15] | composite z-score [16] | composite z-score [17] | composite z-score [18] | composite z-score [19] | composite z-score [20]
1 | CC(C)N1CC=CC23O[C@@H]4C=CCOC(=O)[C@@H]4[C@H]2C(=O)N(CCCCCCO)[C@@H]3C1=O (stereo not given in full) | 1.99 | -0.284 | 0.143 | -0.594 (inactive) | 0.636 | -0.826 | -0.997 | -0.483 | -0.959 | 0.741 | -0.433 | -0.761 | -0.651 | -0.815 | -0.289 | -0.18 | -0.116 | -0.223 | 2.03 | -0.92
2 | Cc1ccccc1C(O)C1C=CC2C(=O)N(Cc3ccccc3)C(=O)C2N1n1cnnc1 (stereo not given) | 0.996 | 0.363 | 0.118 | -0.512 (inactive) | 0.517 | 0.644 | -0.126 | 0.834 | 0.189 | 0.837 | 1.29 | -0.364 | -0.305 | 0.0712 | -0.535 | 0.0388 | 0.108 | 0.2 | 0.542 | 0.611
3 | C=CCNC(=O)[C@H]1[C@@H]2C(=O)O[C@@H](c3ccccc3)[C@@H](c3ccccc3)N2[C@@H](c2ccc(O)cc2)[C@]12C(=O)N(C(=O)OCCOC)c1ccc(C#CC3(O)CCCCCC3)cc12 | 1.35 | 0.263 | 0.468 | 0.0928 (inactive) | 0.385 | 0.716 | 0.228 | 0.33 | 0.138 | 1.09 | 0.739 | -0.302 | -0.326 | 0.487 | 0.205 | -0.0445 | 0.0469 | 0.268 | 1.16 | 1.2
4 | COc1ccc(C#Cc2ccc3c(c2)[C@]2(C(=O)N3)[C@H](C(N)=O)[C@H]3C(=O)O[C@H](c4ccccc4)[C@H](c4ccccc4)N3[C@@H]2c2ccc(O)cc2)cc1 | 0.818 | 0.153 | 0.411 | 10.5 (active) | 0.904 | 0.491 | 0.248 | 0.313 | 0.0346 | -0.116 | 1.48 | -2.51 | 0.422 | 0.539 | 0.686 | -0.12 | -0.0904 | -0.215 | 1.09 | 1.05
5 | CO[C@H]1O[C@H](CO)[C@@H](OC(=O)Nc2ccc(C(F)(F)F)cc2)[C@H](OC(=O)Nc2ccccc2)[C@H]1OC(=O)Nc1ccccc1 | 1.61 | 0.995 | 0.832 | -0.624 (inactive) | 1.33 | 1.33 | 0.375 | 1.2 | 0.0148 | 0.0729 | 0.69 | -3.84 | 0.513 | 1.99 | 0.168 | 0.133 | 0.342 | 1.18 | 0.825 | 2.69
6 | COCCCNC(=O)[C@@]1(Cc2ccccc2)COC(c2ccc(OCCCO)cc2)=N1 | 1.7 | 0.583 | 1.11 | -0.37 (inactive) | 0.505 | 0.384 | -0.715 | -0.776 | -0.688 | 0.065 | 0.952 | -0.409 | -1.08 | 0.525 | 0.361 | 0.199 | 0.289 | -0.573 | 1.03 | 0.943
7 | CN(C)CCCNC(=O)[C@@]1(Cc2ccccc2I)c2ccccc2C(=O)N(Cc2ccccc2Cl)[C@H]1c1ccc(CO)cc1 | 1.56 | 0.94 | 1.33 | -3.68 (inactive) | 0.247 | 0.122 | -1.4 | -0.509 | -0.83 | 1.03 | -0.93 | -3.47 | -1.3 | 1.48 | 0.775 | 0.157 | -0.12 | -0.784 | 0.461 | 1.27
8 | COCCOC(=O)N1C(=O)[C@@]2(c3cc(C#CCC(C(=O)OC)C(=O)OC)ccc31)[C@H](C(=O)N1CCCCCCC1)[C@H]1C(=O)O[C@H](c3ccccc3)[C@H](c3ccccc3)N1[C@@H]2c1ccc(O)cc1 | 1.36 | 1.7 | 1.41 | 0.0931 (inactive) | 1.2 | 1.3 | 0.783 | 1.45 | 1.07 | 1.63 | 1.37 | -0.586 | 0.485 | 1.1 | 0.624 | 0.244 | -0.0422 | 2.33 | 0.166 | 1.3
9 | [N-]=[N+]=NCc1ccccc1[C@H]1OC(c2ccc(OCCCO)cc2)=N[C@@]1(Cc1ccccc1N=[N+]=[N-])C(=O)N1CCCCC1 | 1.31 | 1.11 | 1.06 | 0.532 (inactive) | 1.42 | 1.29 | 0.363 | 1.25 | 0.256 | 1.23 | 1.46 | -2.19 | 0.291 | 1 | 0.289 | 0.132 | -0.157 | 1.76 | 1.44 | 1.3
10 | O=C1c2ccccc2[C@](Cc2ccccc2I)(C(=O)NCC(F)(F)F)[C@H](c2ccc(CO)cc2)N1Cc1ccccc1 | 1.14 | 0.0143 | 0.296 | -0.507 (inactive) | 0.269 | 0.848 | -0.0654 | 0.871 | -0.316 | 0.545 | 1.42 | -0.673 | -0.38 | 1.4 | 0.464 | -0.155 | 0.0048 | 0.0139 | 0.419 | 0.928
11 | CC(C)C[C@@H]1NC(=O)[C@@]23C(=O)N[C@@H](Cc4ccccc4)C2[C@H](C)[C@@]2(C)O[C@H]2C3/C=C/C/C=C\CNC(=O)[C@@H]2CCCN2C1=O (stereo not given in full) | 0.324 | -0.277 | -0.719 | -0.358 (inactive) | 0.0165 | -0.623 | 0.0731 | 0.361 | 0.534 | 1.42 | -0.282 | -0.972 | 0.283 | -0.749 | -0.721 | -0.124 | -0.138 | -0.219 | -0.22 | -0.442
